Data on 20 molecules can be found in PubChem BioAssay (Tox21).

The nature of assay [1]: qHTS RealTime-Glo MT Cell Viability Assay in HEK293 cells - 16 hour (AID 1224872). Note: nearly all actives have a fitted effect of over 50% in size. Note: potency is the fitted concentration of half-maximal effect. In short, it runs like this: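 HEK293 cells seeded with NanoLuc/prosubstrate reagent, rested 5 h at 37 C, then dosed and kept at 37 C up to 40 h. Nonlytic real-time luminescence from viable cells read at 0, 8, 16, 24, 32 and 40 h.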
A short description of assay [2]: qHTS RealTime-Glo MT Cell Viability Assay in HepG2 cells - 8 hour (AID 1224873). Note: nearly all actives have a fitted effect of over 55% in size. Note: potency is the fitted concentration of half-maximal effect. In short, it runs like this:
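Real-time viability: cells seeded at 600 per well together with NanoLuc and cell-permeant prosubstrate, compounds added after 5 h incubation. Luminescence tracked at 0, 8, 16, 24, 32 and 40 h of exposure.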

Assay [3] is described as follows: qHTS RealTime-Glo MT Cell Viability Assay in HEK293 cells - 40 hour (AID 1224874). Note: nearly all actives have a fitted effect of over 50% in size. Note: potency is the fitted concentration of half-maximal effect. The settings on record: RealTime-Glo luminescence; max response: stronger effect = lower value. An outline of the steps: (§1)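 HEK293 + NanoLuc + prosubstrate, 600 cells/well; 5 h, 37 C/5% CO2; compound 23 nL in DMSO by pintool; 37 C; luminescence read at 0, 8, 16, 24, 32 and 40 h time points.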

The nature of assay [4]: A CellTox Green Cytotoxicity Assay to monitor cytotoxicity in HEK293 cells - 24 hour (AID 1224875). Note: nearly all actives have a fitted effect of over 45% in size. Note: potency is the fitted concentration of half-maximal effect. An outline of the steps:
(§2)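 Tox21 screen in HEK293: membrane-impermeant cyanine dye fluoresces on binding dead-cell DNA; compound pinned 5 h post-seeding, plates held at 37 C, signal read repeatedly through 40 h.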

Assay [5] can be described thus: qHTS RealTime-Glo MT Cell Viability Assay in HepG2 cells - 32 hour (AID 1224877). Note: nearly all actives have a fitted effect of over 55% in size. Note: potency is the fitted concentration of half-maximal effect. An outline of the steps: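 HepG2 cells (600/well) were dispensed with RealTime-Glo reagents, incubated 5 h at 37 °C, then treated with compounds in DMSO for up to 40 h. Nonlytic NanoLuc luminescence reflecting viable cells was read at each stated time point.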
Assay [6] can be described thus: A CellTox Green Cytotoxicity Assay to monitor cytotoxicity in HepG2 cells - 24 hour (AID 1224878). Note: nearly all actives have a fitted effect of over 45% in size. Note: potency is the fitted concentration of half-maximal effect. An outline of the steps:
(§3)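 Measurements at 0, 8, 16, 24, 32 and 40 h of treatment captured CellTox Green fluorescence in HepG2 cells that had been co-plated with reagent and preincubated 5 h at 37 C/5% CO2.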

A short description of assay [7]: A CellTox Green Cytotoxicity Assay to monitor cytotoxicity in HepG2 cells - 40 hour (AID 1224879). Note: nearly all actives have a fitted effect of over 40% in size. Note: potency is the fitted concentration of half-maximal effect. An outline of the steps: as §3
A short description of assay [8]: qHTS RealTime-Glo MT Cell Viability Assay in HEK293 cells - 0 hour (AID 1224880). Note: top concentration of the series differs between compounds; nearly all actives have a fitted effect of over 45% in size. In short, it runs like this: as §1
A short description of assay [9]: A CellTox Green Cytotoxicity Assay to monitor cytotoxicity in HEK293 cells - 32 hour (AID 1224881). Note: nearly all actives have a fitted effect of over 40% in size. Note: potency is the fitted concentration of half-maximal effect. In short, it runs like this: as §2
Assay [10] can be described thus: A CellTox Green Cytotoxicity Assay to monitor cytotoxicity in HepG2 cells - 16 hour (AID 1224876). Note: nearly all actives have a fitted effect of over 45% in size. Note: potency is the fitted concentration of half-maximal effect. In short, it runs like this: as §3

The structures appear in SMILES notation. Where “and” joins values, the source holds several entries; their conditions need not be identical. Equal values may be shown once. Results filed as inconclusive are left out. A number with no mark means an inactive call. Calls of active or inactive are those of the source. Calls come from the whole dose curve; as a rule, active = well fitted curve in the direction sought with a large enough effect in the repeat runs; inconclusive = weak or mixed curves; inactive = no such curve, though single readings can be large; an effect the other way counts as inactive or inconclusive.
% is set by controls: 0 for no effect and ±100 for the full control effect.

As to `NCCCC(O)(P(=O)(O)O)P(=O)(O)O`, the Potency entry in assay [1], in assay [2], in assay [4], in assay [5], in assay [6] and in assay [7] was “inactive” throughout. Besides, the Potency result in assay [8] and in [9] was “inactive” throughout. The max response in assay [3] was 12.2%.

Consider `CCCCCCCC/C=C/CCCOC(C)=O`, for which the Potency entry in assay [1], in [2], in assay [4], in [5], in [6] and in assay [7] was “inactive” in each case. Moreover, the Potency entry in assay [8] and in [9] was “inactive” throughout. Moreover, the max response in assay [3] is 4.7%.

Regarding `CCC(=O)OCCc1ccccc1`, the Potency entry in assay [1], in assay [2], in [4], in assay [5], in assay [6] and in [7] was “inactive” in each case. Besides, the Potency entry in [8] and in [9] was “inactive” in each case. Also, the max response in assay [3] is 14%.

Consider `C/C=C/C(=O)Oc1c(CCCCCC(C)C)cc([N+](=O)[O-])cc1[N+](=O)[O-]`, for which the Potency is 19.5 µM (active) in [1]; 21.9 µM (active) in assay [2]; 7.76 µM (active) in [3]; 38.9 µM (active) in assay [4]; 38.9 µM (active) in assay [5]; 38.9 µM (active) in assay [6]. For the same molecule, the Potency in assay [7] and in assay [9] was 38.9 µM (active) in each case. Besides, in [8], the Potency result was “inactive”.

Consider `OCCCCl`, for which the Potency result in assay [1], in [2], in [4], in assay [5], in assay [6] and in [7] was “inactive” throughout. The Potency entry in assay [8] and in assay [9] was “inactive” throughout. The max response in assay [3] was 8.9%.

For the molecule `CCN=c1cc2oc3cc(NCC)c(C)cc3c(-c3ccccc3C(=O)OCC)c-2cc1C`, the Potency is 8.68 µM (active) and 6.17 µM (active) in assay [1]; 24.5 µM (active) and 21.9 µM (active) in assay [2]; 614 nM (active) and 550 nM (active) in [3]; 12.3 µM (active) and 11 µM (active) in assay [4]; 43.5 µM (active) and 21.9 µM (active) in [5]; 19.4 µM (active) and 5.49 µM (active) in assay [6]. For the same molecule, the Potency was 21.8 µM (active) and 6.17 µM (active) in [7]; 10.9 µM (active) and 11 µM (active) in [9]. Besides, the Potency result in assay [8] is “inactive”.

On to `c1cc[nH]c1`, for which the Potency entry in assay [1], in assay [2], in assay [4], in assay [5], in assay [6] and in [8] was “inactive” each time. Further, the Potency result in [9] was “inactive”. Also, the max response in assay [3] was 10.9%.

`Cc1cc(Nc2ccc(O)cc2)ccc1N`: the Potency was 24.4 µM (active) in assay [1], 43.5 µM (active) in assay [2], 19.4 µM (active) in assay [3] and 43.5 µM (active) in [9]. Further, the Potency entry in assay [10] and in assay [6] was “inactive” throughout.

For the molecule `O=C(Nc1ccc(Cl)cc1)Nc1ccc(Cl)c(C(F)(F)F)c1`, the Potency in [1] was 8.49 µM (active); in assay [3], 5.35 µM (active); in assay [7], 19 µM (active). The Potency result in assay [2], in [10] and in assay [8] was “inactive” each time.

Consider `Clc1nc2ccccc2s1`, for which the Potency result in assay [1], in [2], in assay [10], in assay [5], in assay [6] and in [7] was “inactive” in each case. The Potency entry in assay [8] and in assay [9] was “inactive” throughout. In assay [3], the max response was -10.6%.

As for `C=CC(C)C#N` (configuration not stated), the Potency entry in assay [1], in assay [2], in [10], in assay [5], in assay [6] and in assay [7] was “inactive” throughout. The Potency entry in assay [8] and in [9] was “inactive” throughout. Also, the max response in assay [3] is 11.1%.

For `CCN(CC)CCSC(=O)C(c1ccccc1)c1ccccc1`, the Potency entry in assay [1], in assay [2], in [10], in assay [6] and in assay [8] was “inactive” each time. In [3], the max response is -12.3%.

For the molecule `CCCCCCCCCCCCOC(=O)c1cc(O)c(O)c(O)c1`, the Potency was 6.89 µM (active) and 5.49 µM (active) in assay [1]; 48.8 µM (active) and 43.6 µM (active) in assay [2]; 3.45 µM (active) and 3.47 µM (active) in [3]; 48.8 µM (active) and 38.9 µM (active) in [10]; 48.8 µM (active) and 54.9 µM (active) in [7]; 48.8 µM (active) and 49 µM (active) in assay [9]. The Potency result in assay [8] was “inactive”.

As to `C(=C/c1ccccc1)/c1ccccc1`, the Potency result in assay [1], in [2], in assay [10], in [5], in assay [7] and in assay [8] was “inactive” in each case. Also, the max response in assay [3] is -13.3%.

As for `O=C1NCN(c2ccccc2)C12CCN(CCCC(c1ccc(F)cc1)c1ccc(F)cc1)CC2`, the Potency in assay [1] is 19 µM (active); in assay [2] it was 10.7 µM (active); in assay [3], 19 µM (active); in assay [10] it was 9.52 µM (active); in assay [5] it was 6.01 µM (active); in [7], 6.74 µM (active). Further, in assay [9], the Potency was 23.9 µM (active). In addition, the Potency entry in assay [8] was “inactive”.

Consider `C/C=C/C=N/NC(=O)c1ccncc1`, for which the Potency result in assay [1], in assay [2], in assay [10], in assay [5], in assay [7] and in assay [8] was “inactive” in each case. Besides, the max response in [3] is 11.4%.

Regarding `CCCC(O)C(O)CO` (configuration not stated), the Potency result in assay [1], in [2], in assay [10], in assay [5], in assay [6] and in assay [7] was “inactive” throughout. Further, the Potency result in assay [8] and in [9] was “inactive” in each case. Moreover, in assay [3], the max response is 4.32%.

`Cc1cc(=O)[nH]c(=O)[nH]1`: the Potency entry in [1], in assay [2], in [10], in [5], in [6] and in assay [7] was “inactive” throughout. For the same molecule, the Potency entry in [8] and in assay [9] was “inactive” each time. Besides, the max response in [3] is -0.154%.

Take `CCCCCCS`: the Potency result in assay [1], in assay [2], in assay [10], in assay [5], in assay [6] and in assay [7] was “inactive” throughout. Moreover, the Potency result in [8] and in assay [9] was “inactive” in each case. For the same molecule, the max response in [3] is 6.5%.

With `COC(=O)NCCC[Si](OC)(OC)OC`, the Potency entry in [1], in assay [2], in assay [10], in [6], in [7] and in [8] was “inactive” in each case. Further, the Potency result in assay [9] was “inactive”. Besides, the max response in assay [3] was 15.5%.
